Many of the other results were omitted from the sample, so hits are more common in it than they were.
BJeLR viab HTS: lowers viability of BJeLR cells. BJeLR fibroblasts viability, CellTiterGlo ATP luminescence, 48 h; HRASV12, hTERT and SV40 LT/ST transformed. viability loss activity score, % (test concentration not listed). 0.64% of 30,000 active. AID 2275; in the data active means viability loss activity score above about 50%; inconclusive means no clear call, values can overlap the other calls; inactive means below about 35%;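 further: higher score means fewer live cells and less ATP luminescence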
Shh pathway inh: blocks Sonic Hedgehog signaling; Shh-LIGHT2 Gli-luciferase reporter, 30 h; inhibition, % (test concentration not listed); 2.1% of 22,000 active; AID 2313;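 active means mean inhibition across valid replicates above about 65%, limit read from the data; inconclusive means mean under the limit, yet half or more replicates past it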;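 further: pathway switched on by Shh-conditioned medium diluted 1 in 25 in low serum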
MITF inhib: inhibitors of MITF; TRPM1 promoter luciferase, luminescence, 24 h; inhibition, % (test concentration not listed); 0.28% of 37,000 active; AID 2240; in the data active means inhibition above about 85%; inconclusive means no clear call, values can overlap the other calls; inactive means below about 68%;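 further: human melanocyte line stably carrying TRPM1 promoter luciferase reporter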
Active calls of the source: *; ? = inconclusive; nt = not tested or not shown; ! = not confirmed by another sample.

SMILES	BJeLR viab HTS	Shh pathway inh	MITF inhib
C[C@@H]1CN([C@H](C)CO)C(=O)Cc2cc(NC(=O)Nc3ccc(C(F)(F)F)cc3)ccc2O[C@@H]1CN(C)S(=O)(=O)c1ccc(Cl)cc1	nt	-3	16
C[C@@H]1CN([C@H](C)CO)C(=O)c2cccc(NC(=O)Nc3ccc(C(F)(F)F)cc3)c2O[C@@H]1CN(C)S(=O)(=O)c1ccc(F)cc1	-5	-13	18
C[C@@H]1C[C@H]2OCC3=CCC[C@H]([C@]1(CC(O)c1ccoc1)C(=O)O)[C@]32CO (some centres not stated)	92*	-22	19
Nc1ncn(C(=O)c2ccccc2)n1	1	nt	nt
O=C(CSC1=NC2(CCCC2)N=C1c1ccccc1)Nc1ccccc1	-3	nt	nt
O=C(Nc1ccccc1C(F)(F)F)c1cnc2ccccn2c1=O	-3	nt	nt
CCOc1ccc2c(c1)sc(=NC(=O)c1ccc(S(=O)(=O)N3CCc4ccccc43)cc1)n2C	1	nt	nt
Clc1ccc(COC(Cn2ccnc2)c2ccc(Cl)cc2Cl)c(Cl)c1 (configuration not stated)	2	65*!	11
O=C(CN1C(=O)/C(=C/c2ccccc2Cl)SC1=S)Nc1ccccc1C(F)(F)F	1	nt	nt
C[C@@H]1CN([C@@H](C)CO)C(=O)c2cccc(NC(=O)c3ccc(-c4nccs4)cc3)c2O[C@@H]1CN(C)C(=O)Nc1cccc2ccccc12	-6	66*	5
CCCCCCCC/C=C\CCCCCCCc1cccc(O)c1C(=O)O	-3	66*	11
CCc1ccc(Oc2coc3cc(OC(C)C(=O)OC(C)C)ccc3c2=O)cc1 (configuration not stated)	3	nt	nt
CC(C)S(=O)(=O)c1csc(NC(=O)Nc2cc(C(F)(F)F)cc(C(F)(F)F)c2)c1Cl	28	106*	65
C[C@@H]1CN([C@H](C)CO)C(=O)c2cccc(NS(=O)(=O)c3cccs3)c2O[C@H]1CN(C)C(=O)NC1CCCCC1	-4	-2	-9
CC(C)c1ccc(/C=C/C(=O)NC(=S)Nc2ccc(C(=O)O)cc2)cc1	-6	nt	nt
Cc1ccc(C)c(OCC(O)CN2CCN(CCO)CC2)c1 (configuration not stated)	nt	nt	1
COc1ccc2c(c1)OC/C(=C\c1ccc(OC)c(O)c1)C2=O	nt	?	2
C=CCn1c(Sc2ncnc3c2cnn3-c2ccccc2)nnc1-c1ccncc1	69*	nt	nt
CCn1c(=O)c2cc(C(=O)N(C)c3cccc(C(F)(F)F)c3)sc2c2ccccc21	-6	nt	nt
C[C@@H]1O[C@@H](O[C@@H]2CC[C@@]3(C)C(CC[C@]4(C)C3CC=C3[C@@H]5CC(C)(C)CC[C@]5(C(=O)O[C@@H]5O[C@H](CO)[C@@H](O)[C@H](O)[C@H]5O)CC[C@]34C)[C@]2(C)CO)[C@H](O)[C@H](O[C@@H]2OC[C@@H](O)[C@H](O)[C@H]2O)[C@H]1O (some centres not stated)	-5	-25	5
C[C@@H]1O[C@@H](O[C@H]2[C@H](O[C@H]3CC[C@@]4(C)C(CC[C@]5(C)C4C=C[C@]46OC[C@@]7(CCC(C)(C)C[C@H]74)[C@@H](O)C[C@]65C)[C@]3(C)CO)O[C@H](CO)[C@@H](O)[C@@H]2O[C@@H]2O[C@H](CO)[C@@H](O[C@@H]3O[C@@H](C)[C@H](O)[C@@H](O)[C@H]3O)[C@H](O)[C@H]2O)[C@H](O)[C@H](O)[C@H]1O (some centres not stated)	nt	104*	nt
Cc1ccc2oc(=O)c3cc(C(=O)N(CC(C)C)CC(C)C)sc3c2c1	-2	nt	nt
COc1cccc(-c2cc(NCc3ccc4c(c3)OCO4)nc(N)n2)c1	60*	?	-1
O=C(NCc1cccnc1)/C(=C\c1ccc(Br)cc1)S(=O)(=O)c1ccccc1	7	nt	nt
C/C=C(/C)C(=O)O[C@@H]1c2cc(OC)c(OC)cc2-c2c(ccc(OC)c2OC)C[C@H]2C(=O)OC[C@H]12	12	3	4
SMILES	BJeLR viab HTS	Shh pathway inh	MITF inhib
O=C1/C(=C/N2CCCCC2)Nc2ccccc21	-6	nt	nt
CCC(C(=O)N(C)c1ccccc1)c1ccccc1 (configuration not stated)	-3	nt	nt
CCc1c(C)sc(NC(=O)C2CC3CCC2C3)c1C(=O)OC (configuration not stated)	2	nt	nt
C=CCn1c(=S)sc2c(Sc3nnc(-c4ccco4)o3)ncnc21	63*	73*	67
C=C1C(=O)O[C@@H]2[C@H]3O[C@]3(C)CCC=C(C)CC[C@@H]12	17	82*	93*
CCOC(=O)CSc1nnc(CNC(=O)c2cccs2)n1C	-4	nt	nt
CCCCC/C=C\C/C=C\C/C=C\C/C=C\CCCC(=O)O	-3	-36	-2
Cc1noc(C)c1NC(=O)Nc1ccc2c(c1)C(=O)N([C@H](C)CO)C[C@@H](C)[C@@H](CN(C)Cc1ccc(Oc3ccccc3)cc1)O2	2	67*	4
CC(O)(C(=O)Nc1ccc(S(=O)(=O)c2ccccc2)cc1)C(F)(F)F (configuration not stated)	7	-69	-5
O=C(ON1C(=O)c2ccccc2C1=O)C1CCCCC1	-3	70*	18
CN(C(=O)c1cn(C2CCCC2)c(=O)c2c1c1ccccc1n2C)c1cccc(C(F)(F)F)c1	-8	nt	nt
COc1ccc2c(=O)cc(-c3ccccc3)oc2c1	-7	-41	-109
COc1cc2c(C(=O)NCCCN3CCN(C)CC3)cn(CC(C)C)c(=O)c2cc1OC	-3	nt	nt
COc1cc([C@@H]2c3cc4c(cc3[C@@H](O[C@@H]3O[C@@H]5CO[C@@H](C)O[C@H]5[C@H](O)[C@H]3O)[C@H]3COC(=O)[C@H]23)OCO4)cc(OC)c1O	15	-11	38
O=C(COCc1cc(-c2ccc(F)cc2)on1)N1CCOCC1	1	nt	nt
CCCC(CCC)C(=O)Nc1cc(-c2cn3cccnc3n2)ccc1C	3	nt	nt
COC(=O)c1ccc(OC(=O)CCN2C(=O)c3ccccc3C2=O)cc1	1	nt	nt
CC1=C(C#N)C(c2ccccc2)C2=C(CC(c3ccccc3)CC2=O)N1 (configuration not stated)	4	nt	nt
O=C(Nc1ccc(NC(=O)c2ccccc2O)cc1)c1ccc(Cl)cc1	-4	97*	-11
C[C@H](CO)N1C[C@H](C)[C@@H](CN(C)S(=O)(=O)c2ccc(F)cc2)Oc2c(NC(=O)Nc3ccc(F)cc3)cccc2C1=O	-1	29	1
CCC(C)CC(C)/C=C\C1OC2=C(C(=O)OC2(C)O)C(O)C1O (configuration not stated)	104*	?	?
CC1OC(OC2C(C(=O)O)OC(O[C@H]3CC[C@@]4(C)C(CC[C@]5(C)C4CC=C4C6CC(C)(C)CC[C@]6(C(=O)OC6OC(CO)C(O)C(O)C6O)CC[C@]45C)C3(C)C)C(O)C2O)C(OC2OCC(O)C(O)C2O)C(O)C1O (some centres not stated)	-2	1	-71
O=C(Nc1ccc(N2CCN(Cc3ccccc3)CC2)cc1)Nc1ccc(C(F)(F)F)cc1	-1	nt	nt
COc1ccc(S(=O)(=O)Nc2cccc3c2O[C@H](CN(C)Cc2ccc(Cl)c(Cl)c2)[C@H](C)CN([C@@H](C)CO)C3=O)cc1	6	53	-4
S=c1[nH]nc(CSCc2cccc3ccccc23)n1C1CCCCC1	-8	69*	18
O=C1N=C(c2cccc(O)c2)c2ccccc2Nc2ccccc21	-4	86*	10

Source: PubChem (Broad Institute)
